The results in this text go back to PubChem BioAssay AID686978 (National Center for Advancing Translational Sciences (NCATS), 2013).

Where “and” joins values, the source holds several entries; their conditions need not be identical. Equal entries are not always repeated. Out of some 420,000 compounds screened, about 64,000 (15%) were called active. Another 27% or so got no clear call; they are omitted. Calls come from the whole dose curve; as a rule, active = well fitted inhibition curve with a large enough effect; inconclusive = small, poorly fitted or top-dose-only effect; inactive = flat fitted curve, though single readings scatter. Only a sample is shown. A call without a number means that no potency is given here. Where a structure was tested more than once in an assay, its records may differ in their call. Numbered stars: 1 amine (or outer) side, 2 acyl side, 3 side chain; on linkers, the order of the positions; unused ones are H or OH. Bridge positions count the residues as written; N and C are the ends. Square brackets hold non-standard residues; d marks the D form. Peptide text beside a SMILES is read from it. * marks the point of attachment. X11 = NC1=N[C@@H]([C@H](N[*:1])C(=O)[*:2])C[C@H](O)N1; ΔAla(Z-3-ureido) = NC(=O)N/C=C(\N)C(=O)O; β3hOrn = NCCC[C@H](N)CC(=O)*; Dap = NC[C@H](N)C(=O)O
Potency is the fitted concentration of half-maximal effect.

This test is described as follows: qHTS for Inhibitors of human tyrosyl-DNA phosphodiesterase 1 (TDP1): qHTS in cells in absence of CPT. Note: nearly all actives have a fitted effect of over 55% in size. The note with it: DT40 Tdp1-/- hTDP1 cells, no CPT, ATP luminescence, 48 h; activity change, negative = growth inhibition: at 46.2 µM (top of the series). The essentials: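 Chicken DT40 Tdp1-/- cells complemented with human TDP1, screened without camptothecin (DMSO vehicle only), 400 cells/well. Compounds pin-transferred, cells incubated at 37 °C for at least 48 hr. Growth read as ATP-dependent luminescence (CellTiter-Glo, 30 min at RT).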
(Quantitative high-throughput screening tests each substance at several concentrations.)
Turning to `COc1cccc(NC(=O)C2CCCN(c3ncnc4c3nc3n4CCCCC3)C2)c1` (stereo unspecified), the Potency is 20.6 µM (active). With `COc1ccc(S(=O)(=O)NCc2ccc(C(=O)N(C)Cc3ccco3)cc2)cc1`, the Potency result is “inactive”. Turning to `CC(=O)Nc1nc(C)c(-c2csc(Nc3ccc(S(N)(=O)=O)cc3)n2)s1`, the Potency entry was “inactive”.

For the compound `CCCN1CCN(CCCNC(=O)c2cnn(-c3ccc(C)cc3)c2-n2cccc2)CC1`, the Potency entry is “inactive”.

As to `O=C(C[n+]1cc(-c2ccc(Cl)c(Cl)c2)n2c1CCC2)c1cccs1`, the Potency was 18.4 µM (active). Consider `Cc1cccc(N2CCN(C(=O)COCc3cc(-c4ccc5c(c4)OCO5)on3)CC2)c1C`, for which the Potency entry was “inactive”. Take `CCOC(=O)C1C(C)C(C(C)(C)C)N(S(=O)(=O)c2ccc(C)cc2)C1c1ccccc1` (stereo unspecified): the Potency is 16.4 µM (active). With `COc1ccc(C(=O)NC(C)Cn2nc(C)cc2C)cc1OC1CCN(C(C)=O)CC1` (stereo unspecified), the Potency result is “inactive”. Regarding `CN1CCNC(=O)C1CC(=O)NCCC1=CCCCC1` (stereo unspecified), the Potency result was “inactive”. As to `COc1cccc(CNC(=O)c2nnn(CC(=O)Nc3cc(Cl)ccc3C)c2N)c1`, the Potency entry is “inactive”. With `Cc1ccc(-c2csc(NC(=O)Cn3[nH]c(=O)c4ccccc4c3=O)n2)cc1`, the Potency was 16.4 µM (active).

For the compound `O=C(NCc1ccccc1Cl)C1CCN(S(=O)(=O)N2CCOCC2)CC1`, the Potency result was “inactive”. For `Cc1ccc(C(CNC(=O)Nc2cccc(C)c2)N2CCN(C)CC2)cc1` (stereo unspecified), the Potency entry is “inactive”. For `COc1cc(C(=O)Nc2nccs2)cc(OC)c1OC`, the Potency result is “inactive”. Next, `COC(=O)c1scc(S(=O)(=O)C(C)(C)C)c1-n1cccc1`: “inactive”. Consider `NS(=O)(=O)c1cccc(NC(=O)COC(=O)/C=C/c2ccco2)c1`, for which the Potency entry is “inactive”. Take `CCOC(=O)C1CCN(C(=O)c2ccc3c(=O)n4nc(Nc5ccccc5CC)sc4nc3c2)CC1`: the Potency was 10.3 µM (active).

Take `O=C(Nc1ccc(OCCO)cc1)c1csc([C@H]2C[C@H](O)[C@@H](CO)O2)n1`: the Potency result was “inactive”. The same measure for `O=C(c1ccco1)N1CCC2(CC1)CN(c1ncccn1)C2`: “inactive”. Next, `COc1ccccc1-c1cc2nc(C)c(CCC(=O)O)c(C)n2n1`: “inactive”. For `CC(C)c1ccc(S(=O)(=O)N2CCC3(CC2)OCCO3)cc1`, the Potency entry is “inactive”. On to `Cc1ccsc1C1C(C#N)=C(N)OC2=C1C(=O)CC(C)C2` (stereo unspecified), for which the Potency result is “inactive”. As for `Cc1cc(Br)ccc1NC(=O)c1sc2ncn(CC(=O)N3CCN(c4ccccn4)CC3)c(=O)c2c1C`, the Potency result is “inactive”. On to `C=CCNC(=S)N/N=C/c1ccc(OCc2ccccc2)cc1`, for which the Potency result was “inactive”. `C=C1c2cc(CC)ccc2NC(=O)N1c1ccc(C)cc1`: the Potency entry is “inactive”. Consider `COC(=O)c1ccc(CNC(=O)c2ccc3oc(C(C)C)nc3c2)cc1`, for which the Potency entry is “inactive”. As to `C[C@H](C(=O)CC(=O)OC(C)(C)C)[C@H](O)c1ccc(C(F)(F)F)cc1`, the Potency entry is “inactive”.

As to `Cc1cc(NS(=O)(=O)c2ccc3oc(=O)c4ncn(C)c4c3c2)ccc1Br`, the Potency entry is “inactive”. With `CC(C)CNC(=O)C1(C)CCCN1C(=O)CSc1ccccc1` (stereo unspecified), the Potency result was “inactive”. In the case of `CC1CC(C)CN(c2oc(-c3ccc(OCc4ccc(Cl)cc4)cc3)nc2C#N)C1` (stereo unspecified), the Potency result was “inactive”. For the compound `CN(C)NC(=O)c1csnc1-c1c(Cl)cccc1Cl`, the Potency result is “inactive”. `CCOCCCNS(=O)(=O)Cc1ccccc1`: the Potency entry is “inactive”. On to `Cn1nc(-c2ccc(Cl)cc2)c2cc(C(=O)NCc3ccco3)sc21`, for which the Potency was 20.6 µM (active). `CCC(=O)N(CCc1ccccc1)Cc1cc2cc(C)ccc2[nH]c1=O`: the Potency entry was “inactive”. In the case of `Cc1ccc(S(=O)(=O)NCCC(=O)NCc2ccc(Cl)cc2)cc1C`, the Potency entry was “inactive”. Take `CCCCOc1ccc(C(=O)NCC(=O)OCC(=O)N2CCN(S(=O)(=O)c3ccc(C)cc3C)CC2)cc1`: the Potency result was “inactive”. Next, `Cc1cccc(-n2ncc(C(=O)N3CCc4ccccc4C3)c2C2CCN(C(=O)OC(C)(C)C)CC2)c1`: “inactive”; `O=C(Cn1nnc2ccccc2c1=O)NCc1ccc(Cl)cc1`: “inactive”; `c1csc(-c2nc(-c3ccncc3)no2)c1`: “inactive”. Next, `Cc1cccc(C)c1NC(=O)COC(=O)c1ccccc1O`: “inactive”; `CCCCS(=O)(=O)c1oc(-c2cccs2)nc1S(=O)(=O)c1ccccc1`: 1.16 µM (active); `N#Cc1ccc(OCC(=O)NC(=O)NC2CCS(=O)(=O)C2)cc1` (stereo unspecified): “inactive”. Next, `NCCC[C@H](N)CC(=O)N[C@H]1CNC(=O)[C@H]([C@H]2C[C@H](O)NC(N)=N2)NC(=O)/C(=C/NC(N)=O)NC(=O)[C@H](CO)NC(=O)[C@H](CO)NC1=O` (β3hOrn-[Dap]SS[ΔAla(Z-3-ureido)][X11]; lactam 1-C): “inactive”; `COc1ccc(S(=O)(=O)NC(=O)C2(C)CCN2C(=O)c2ccccc2CCc2ccccc2)cc1` (stereo unspecified): “inactive”. `COc1cccc(NC(=O)COC(=O)CCOc2ccccc2OC)c1`: the Potency entry is “inactive”. As for `O=C(c1ccc(O)cc1)c1ccc(C(=O)O)c(C(=O)O)c1`, the Potency result is “inactive”. `CCS(=O)(=O)N1CCCC(C(=O)NCCCN(C)Cc2ccccc2)C1` (stereo unspecified): the Potency entry was “inactive”.

For `Cc1cc(C(=O)OCC(=O)Nc2ccc(F)c(F)c2)c(C)o1`, the Potency entry is “inactive”. Regarding `Cc1nnc(NC(=O)/C=C/c2ccco2)s1`, the Potency entry was “inactive”. On to `Cc1ccccc1C(=O)NC(=S)NC1CC1`, for which the Potency entry was “inactive”.

Take `CC(C)N(C(=O)Cn1cc(SCC(=O)N2CCCC2)c2ccccc21)C(C)C`: the Potency entry is “inactive”. The same measure for `CC(C)NC(=O)NC(=O)CSc1nnc(-c2ccccc2F)n1N`: “inactive”; for `O=C1OC[C@@H]2CCCN2C(=O)[C@H](CC(=O)N(CCO)Cc2ccccc2)C/C=C\CC[C@@H]1Cc1ccc(F)cc1`: 18.4 µM (active); for `CCC(CO)Oc1cc(NC(=O)c2cccc(F)c2)c2ncn(C(C)C)c2c1` (stereo unspecified): “inactive”. Consider `CCNC(=O)N(CC)C[C@H]1N[C@@](CC)(C(=O)OC)[C@H]2C(=O)N(Cc3ccccc3)C(=O)[C@@H]12`, for which the Potency result was “inactive”.

Take `COc1cc(C2C(C(=O)c3cccs3)=C(O)C(=O)N2CCN2CCOCC2)ccc1OCCC(C)C` (stereo unspecified): the Potency result is “inactive”. On to `Cc1noc(C)c1C(=O)N1CCC1(C)C(=O)NS(=O)(=O)c1ccc(C#N)cc1` (stereo unspecified), for which the Potency entry is “inactive”. Regarding `O=C(c1cccs1)N(C(=O)c1cccs1)c1ccccn1`, the Potency entry was “inactive”.

For `Cc1ccc(Cc2cncc(O)c2)cc1S(=O)(=O)O`, the Potency entry is “inactive”. Next, `O=C(N/N=C/c1cccc(OCc2ccccc2)c1)c1ccc(Br)o1`: “inactive”. Next, `Cc1cccc(NS(=O)(=O)c2ccc(-c3cnc(C4CC4)o3)cc2)c1`: 0.58 µM (active).

As to `Cc1oc(CC(C)C)c(CN2CCCC2)c1C(=O)O`, the Potency entry was “inactive”. As for `CCCn1c2ccccc2c2cnn(CC(=O)NCC3CCN(Cc4ccc(C)cc4)CC3)c(=O)c21`, the Potency was 10.3 µM (active). `O=C(O)CN(Cc1ccco1)S(=O)(=O)c1ccccc1`: the Potency result is “inactive”. Regarding `COc1ccc(S(=O)(=O)N2CCOCC2)cc1NC(=O)CC1CC2CCC1C2` (stereo unspecified), the Potency result is “inactive”.

As to `O=C(Nc1cccnc1)c1cc([N+](=O)[O-])ccc1Cl`, the Potency entry is “inactive”.

For the compound `O=C(CCS(=O)(=O)c1cccc2nsnc12)N1CCN(c2ccccc2F)CC1`, the Potency entry is “inactive”. With `O=C(O)C1CCCCC1C(=O)N1CCN(S(=O)(=O)c2ccc(F)cc2)CC1` (stereo unspecified), the Potency result was “inactive”. On to `Cn1cc(-c2nc3cncnc3n(-c3ccccc3)c2=O)c2ccccc21`, for which the Potency result is “inactive”. On to `CCSc1nc(C)nc2c1oc1ccccc12`, for which the Potency entry was “inactive”. Take `CC(=O)N/C(=C/c1ccc(OC(F)F)cc1)C(=O)O`: the Potency result was “inactive”. On to `Brc1cccc[n+]1Cc1cccc(C[n+]2ccccc2Br)c1`, for which the Potency was 20 µM (active).

`O=C(CCN1CCCCC1)Nc1ccc(F)c(F)c1`: the Potency entry is “inactive”. As to `COc1ccccc1CSc1nc2ccccc2[nH]1`, the Potency entry is “inactive”. Take `O=C(NC1CCc2ccccc21)C12CN(Cc3ccccc3)CC1C(c1cccc([N+](=O)[O-])c1)=NO2` (stereo unspecified): the Potency entry is “inactive”. For the compound `O=C(NCC1CCCO1)/C(=C/c1ccc(Cl)cc1)NC(=O)c1ccccc1` (stereo unspecified), the Potency result is “inactive”.

Regarding `O=C1CCCC(O)=C1C=NCCc1ccccc1`, the Potency result was “inactive”. Take `CCC1CCCCN1CCCNC(=O)Cn1nc(-c2ccccc2)ccc1=O` (stereo unspecified): the Potency was 0.0103 µM (active).

For the compound `Cn1c(CNC(=O)C(C)(C)C)nc2ccccc21`, the Potency result was “inactive”.

In the case of `O=C(NCC(O)c1ccc([N+](=O)[O-])cc1)C1CCCCC1` (stereo unspecified), the Potency entry is “inactive”. Regarding `Cc1noc(C)c1S(=O)(=O)Nc1ccc(C(=O)N2CCN(c3ccc(F)cc3)CC2)cc1`, the Potency result is “inactive”. Regarding `O=C1[C@@H](c2ccccc2)[C@@H](c2ccccc2)N1c1cccnc1`, the Potency is 8.2 µM (active). Next, `COc1ccc(NS(=O)(=O)c2ccc(NC(=O)C(C)(C(F)(F)F)C(F)(F)F)cc2)nn1`: “inactive”. The same measure for `NC(=O)COc1ccccc1C(=O)NC12CC3CC(CC(C3)C1)C2`: “inactive”; for `COc1ccc(S(=O)(=O)NCc2cccn2Cc2cccc(C)c2)cc1`: “inactive”. With `CCOC(=O)C1CCN(S(=O)(=O)c2ccc3c(c2)N(C(C)=O)CCO3)CC1`, the Potency result was “inactive”.

Consider `CCc1cccc(C)c1NS(=O)(=O)c1c(C)nc2sccn2c1=O`, for which the Potency result was “inactive”.

`O=C(CSc1ncn[nH]1)Nc1ccc(Br)cc1Br`: the Potency result is “inactive”. As for `COc1cccc(NC(=O)N2CCC(NC(=O)C(Cc3cccc(C)c3)NC(C)=O)CC2)c1` (stereo unspecified), the Potency entry is “inactive”. Next, `COc1cc(/C=C/C(=O)OCC(=O)NC2CC2)cc(OC)c1OC`: “inactive”. Take `COc1cc(C2C3C(=O)N(c4ccccc4)C(=O)C3ON2c2ccccc2)ccc1O` (stereo unspecified): the Potency result was “inactive”. The same measure for `COc1ccc(Sc2nc(-c3ccccc3)ncc2OC)cc1`: “inactive”; for `OC(CNCC1CCCO1)Cn1c2ccc(Br)cc2c2cc(Br)ccc21` (stereo unspecified): 18.4 µM (active); for `Cc1ccc(SCC(=O)Nc2nncs2)cc1`: “inactive”. Consider `O=C(NCCc1ccccn1)c1nc(Cn2cc([N+](=O)[O-])cn2)no1`, for which the Potency result was “inactive”. As for `Cc1ccccc1-c1nc(CS(=O)(=O)CC(=O)NC(C)c2ccccc2)c(C)o1` (stereo unspecified), the Potency result is “inactive and 16.4 µM (active)”. For the compound `CCOc1ccc(CNC(=O)C2CCCN(S(=O)(=O)N(CC)c3ccc(OCC)cc3)C2)cc1` (stereo unspecified), the Potency was 20.6 µM (active). On to `CCO[C@H]1OC(C(=O)N2CCCCCCC2)=C[C@@H](c2ccc(C(F)(F)F)cc2)[C@@H]1CCCO`, for which the Potency was 20.6 µM (active). Take `Cc1ccc(NN=Nc2nc3c([nH]2)c(=O)n(C)c(=O)n3C)cc1`: the Potency entry was “inactive”. Next, `COc1ccc(-c2nc3nc(C)cc(C)n3c2Nc2c(C)cccc2C)cc1`: 18.4 µM (active). Turning to `CC1CC(C)(C)CC2(C1)NC(=O)N(CC(=O)Nc1nccs1)C2=O` (stereo unspecified), the Potency entry is “inactive”.
